The values below come from PubChem BioAssay (EPA / NIEHS).

Each structure is given as a SMILES string. Inconclusive results are not listed. The source made the active and inactive calls. How the source made its calls, unless noted: active means hit-call score of the fitted dose curve at least 0.9, where 1 is the maximum; inconclusive means response in the unintended direction; inactive means score below 0.9. Peptide text beside a SMILES is read from it.

In assay [1] the target is Estrogen receptor (Homo sapiens) (UniProt P03372). As to the kind of experiment: CCTE_Deisenroth_AIME_384WELL_LUC_Active: CCTE's 384-well Estrogen Receptor Transactivation Assay with AIME metabolic competence (ERTA luciferase; metabolism positive), Deisenroth Lab (AID 2284030). The essentials: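 Readout: bioluminescent luciferase induction in VM7Luc4E2 cells 24 hour after receiving medium from a 2 h rat hepatic S9 (induced, alginate microsphere) metabolism step. Concentrations 0.002 - 200 uM; activity scaled to 17beta-estradiol positive control.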
Chain of Estrogen receptor (Homo sapiens) (P03372 whole entry, looked up): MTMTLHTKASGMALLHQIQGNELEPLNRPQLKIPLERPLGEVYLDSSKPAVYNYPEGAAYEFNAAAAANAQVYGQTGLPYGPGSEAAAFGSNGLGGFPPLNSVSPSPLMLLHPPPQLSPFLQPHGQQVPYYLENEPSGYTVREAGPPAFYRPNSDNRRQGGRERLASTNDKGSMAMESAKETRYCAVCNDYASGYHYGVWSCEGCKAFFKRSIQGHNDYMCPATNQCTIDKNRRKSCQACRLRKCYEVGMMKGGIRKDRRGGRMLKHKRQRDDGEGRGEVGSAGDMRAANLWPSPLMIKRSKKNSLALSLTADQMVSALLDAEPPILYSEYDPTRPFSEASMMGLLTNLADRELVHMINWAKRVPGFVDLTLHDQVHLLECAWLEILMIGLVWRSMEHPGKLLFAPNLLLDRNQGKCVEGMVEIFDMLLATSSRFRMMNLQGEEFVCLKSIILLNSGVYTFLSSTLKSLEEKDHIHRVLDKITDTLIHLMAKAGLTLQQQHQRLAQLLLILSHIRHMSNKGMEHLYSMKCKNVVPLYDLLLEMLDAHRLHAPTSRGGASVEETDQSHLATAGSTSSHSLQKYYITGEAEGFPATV

Assay [2] can be described thus: CCTE_Deisenroth_AIME_384WELL_CTox_Active: Cytotoxicity Assessment (CTOX) in CCTE's 384-well Estrogen Receptor Transactivation Assay with AIME metabolic competence (metabolism positive), Deisenroth Lab (AID 2284037).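 Further: chemicals first conditioned 2 h by alginate-bound induced rat liver S9 before cells; activity means signal loss indicating cell death.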 The gist of the method: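 Chemicals pre-incubated 2 hours with alginate-immobilised phenobarbital/beta-naphthoflavone-induced male Sprague Dawley rat liver S9, then conditioned medium applied 24 hour to VM7Luc4E2 cells. Viability by fluorogenic protease substrate; 10-point series 0.002 - 200 uM.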

The target of assay [3] is Estrogen receptor (Homo sapiens) (UniProt P03372). The experiment in a line: CCTE_Deisenroth_AIME_384WELL_LUC_Inactive: CCTE's 384-well Estrogen Receptor Transactivation Assay without AIME metabolic competence (ERTA luciferase; metabolism negative), Deisenroth Lab (AID 2284038).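 Further: hits raise estrogen receptor luciferase signal so potencies reflect agonists.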 The gist of the method:
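Metabolism-negative mode: AIME lids stamped in alginate-water, no hepatic S9. 2 h chemical incubation → medium onto VM7Luc4E2 ERTA, 24 h. Readout luciferase luminescence; gain-of-signal fit vs 17beta-estradiol. Conc. 0.002 - 200 uM.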

Assay [4] can be described thus: CCTE_Deisenroth_AIME_384WELL_CTox_Inactive: Cytotoxicity Assessment (CTOX) in CCTE's 384-well Estrogen Receptor Transactivation Assay without AIME metabolic competence (metabolism negative), Deisenroth Lab (AID 2284039).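 Further: cell viability via live-cell protease substrate cleaved to fluorescent probe; cells exposed 24 h to medium preincubated 2 h with alginate-water beads without S9; loss of fluorescence signal means loss of viability.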 The essentials:
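VM7Luc4E2 cells, metabolism-negative arm: test chemicals (0.002–200 uM, 10 points) pre-incubated 2 h with alginate-water microspheres, then medium transferred to cells for 24 h. Viability read as protease-substrate cleavage to fluorescent probe; loss-of-signal, bidirectional fitting.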

Assay [5] addresses Estrogen receptor (Homo sapiens) (UniProt P03372). As to the kind of experiment: CCTE_Deisenroth_AIME_384WELL_LUC_Shift: CCTE's 384-well Estrogen Receptor Transactivation Assay with AIME metabolic competence data shift (ERTA luciferase; difference in metabolism positive and negative), Deisenroth Lab (AID 2284041; active means hit-call score of the fitted dose curve at least 0.9, where 1 is the maximum; inactive means score below 0.9;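 further: shift is response with S9 minus without S9 so positive means metabolism raised ER signal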). The essentials:
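Chemicals (0.002–200 uM, 10 points) pre-incubated 2 h with alginate-encapsulated induced male Sprague Dawley rat liver S9 or S9-free, then medium applied 24 h to VM7Luc4E2 cells; luciferase. Endpoint is per-concentration difference, S9-positive minus negative.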

The nature of assay [6]: CCTE_Shafer_MEA_acute_cross_correlation_HWHM: CCTE's Neural Acute Assay for Cross Correlation at Half Width at Half Maximum, Shafer Lab (AID 2284026; active means hit-call score of the fitted dose curve at least 0.9, where 1 is the maximum; inactive means score below 0.9;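 further: percent change per well from pre-dose baseline in spike cross-correlogram half width; hits are a decrease in cross-correlogram half width relative to DMSO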;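 on outcome: spontaneous network firing of rat primary cortical neurons on multiwell microelectrode arrays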). The gist of the method:
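Read-out: half width at half maximum of action-potential cross-correlogram, percent change versus pre-treatment baseline, fitted in loss direction against DMSO. Rat cortical cultures, DIV 13 or 15, dosed 0.03-40 uM, 40-min recordings at 37 C.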

The nature of assay [7]: CCTE_Shafer_MEA_acute_synchrony_index: CCTE's Neural Acute Assay for Synchrony, Shafer Lab (AID 2284027; active means hit-call score of the fitted dose curve at least 0.9, where 1 is the maximum; inactive means score below 0.9;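 further: network synchrony index of spontaneous spiking in primary rat cortical neurons on MEAs; fitted for loss of signal so actives lower synchrony relative to DMSO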). The essentials:
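Acute exposure of rat primary cortical neurons (DIV 13 or 15) at 0.03-40 uM. Synchrony index, 40 min before vs after, as % change relative to DMSO control.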

Assay [8] is described as follows: CCTE_Shafer_MEA_dev_firing_rate_mean: CCTE's Neural Network Formation Assay for Mean Firing Rate, Shafer Lab (AID 2284031; active means hit-call score of the fitted dose curve at least 0.9, where 1 is the maximum; inactive means score below 0.9). The gist of the method:
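Extracellular spike frequency, AUC over DIV 5–12 recordings, in rat cortical neuron MEA cultures dosed from plating; loss direction vs DMSO.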

A short description of assay [9]: CCTE_Shafer_MEA_dev_per_burst_spike_percent: CCTE's Neural Network Formation Assay for Percent of Spikes in a Burst, Shafer Lab (AID 2284032; active means hit-call score of the fitted dose curve at least 0.9, where 1 is the maximum; inactive means score below 0.9). The essentials:
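Value is trapezoidal AUC over recordings on days 5, 7, 9 and 12 of the well-mean fraction of spikes falling in single-electrode bursts; rat cortical cultures exposed continuously from plating, treatment renewed DIV 5 and 9, fitted downward against DMSO.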

Assay [10] is described as follows: CCTE_Shafer_MEA_dev_active_electrodes_number: CCTE's Neural Network Formation Assay for Number of Active Electrodes, Shafer Lab (AID 2284040). The essentials: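 Developing rat cortical networks on MEAs, exposed DIV 0–12. Value is the AUC of active-electrode counts (≥5 spikes/min) from days 5, 7, 9, 12, relative to DMSO.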
The nature of assay [11]: CCTE_Shafer_MEA_dev_burst_rate: CCTE's Neural Network Formation Assay for Burst Rate, Shafer Lab (AID 2284042; active means hit-call score of the fitted dose curve at least 0.9, where 1 is the maximum; inactive means score below 0.9). The gist of the method: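 Primary rat cortical neurons on PEI-coated 48-well MEA plates (laminin added with cells at plating) (16 electrodes/well), exposed from plating to day 12, dosing renewed at DIV 5 and 9. Burst rate averaged over active electrodes, recorded DIV 5, 7, 9, 12, summarized as AUC; loss versus DMSO.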

Assay [12] in a line: CCTE_Shafer_MEA_dev_per_burst_interspike_interval: CCTE's Neural Network Formation Assay for Burst Interspike Interval, Shafer Lab (AID 2284044; active means hit-call score of the fitted dose curve at least 0.9, where 1 is the maximum; inactive means score below 0.9). The gist of the method: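 Readout is the average time between spikes inside single-electrode bursts, taken as a well mean across bursting electrodes. Cortical neurons from rat developed networks on MEA plates under continuous 12-day exposure; recordings on days 5, 7, 9 and 12 were integrated by trapezoidal AUC.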

The nature of assay [13]: CCTE_Shafer_MEA_dev_burst_duration_mean: CCTE's Neural Network Formation Assay for Mean Burst Duration, Shafer Lab (AID 2284045; active means hit-call score of the fitted dose curve at least 0.9, where 1 is the maximum; inactive means score below 0.9). The essentials:
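Rat cortical cultures, 1.5 x 10^5 cells/well with laminin drop; continuous dosing days 0–12, media plus treatment refreshed DIV 5, 9. AxIS adaptive spike detection; mean single-electrode burst duration, AUC over four recordings, negative direction vs DMSO.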

Assay [14] can be described thus: CCTE_Shafer_MEA_dev_interburst_interval_mean: CCTE's Neural Network Formation Assay for Mean Interburst Interval, Shafer Lab (AID 2284046; active means hit-call score of the fitted dose curve at least 0.9, where 1 is the maximum; inactive means score below 0.9;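 further: well-mean interburst interval of bursting electrodes as AUC over four recording days; curve fitted for decrease in interburst interval relative to DMSO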). The gist of the method:
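Recordings on days 5, 7, 9 and 12 give well-mean interburst interval across actively bursting electrodes, summarized as area under the curve. Cultures: rat cortical neurons, continuous exposure from day 0, compound renewed at feeds; decrease analyzed versus DMSO.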

The nature of assay [15]: CCTE_Shafer_MEA_dev_inter_network_spike_interval_mean: CCTE's Neural Network Formation Assay for Mean Inter-network Spike Interval, Shafer Lab (AID 2284047; active means hit-call score of the fitted dose curve at least 0.9, where 1 is the maximum; inactive means score below 0.9). The gist of the method:
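Primary rat cortical neurons on 16-electrode MEA wells, exposed from plating day 0 through DIV 12, compound renewed at DIV 5 and 9 media changes. Mean interval between network-spike peaks recorded DIV 5, 7, 9, 12; collapsed as trapezoidal AUC, fitted downward versus DMSO.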

Assay [16] in a line: CCTE_Shafer_MEA_dev_network_spike_number: CCTE's Neural Network Formation Assay for Number of Network Spikes, Shafer Lab (AID 2284048; active means hit-call score of the fitted dose curve at least 0.9, where 1 is the maximum; inactive means score below 0.9). The essentials: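 Rat cortical primary cultures on 48-well MEA (16 electrodes/well); continuous exposure DIV 0–12, full medium and treatment exchange DIV 5, 9. Readout: network spike count, AxIS adaptive detection, recordings DIV 5/7/9/12 collapsed to AUC; loss-of-signal fit, DMSO baseline.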

Assay [17] in a line: CCTE_Shafer_MEA_dev_bursting_electrodes_number: CCTE's Neural Network Formation Assay for Number of Bursting Electrodes, Shafer Lab (AID 2284043). The gist of the method:
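Rat cortical primary neurons, 48-well MEA, 16 electrodes/well; dosing DIV 0–12, re-dosed with full media change DIV 5, 9. Recordings DIV 5/7/9/12, AxIS adaptive spike detector; bursting electrode = ≥1 burst/2 min. AUC across days; loss of signal vs DMSO.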

Assay [18] addresses Estrogen receptor (Homo sapiens) (UniProt P03372). The experiment in a line: CCTE_Deisenroth_AIME_96WELL_LUC_Inactive: CCTE's 96-well Estrogen Receptor Transactivation Assay without AIME metabolic competence (ERTA luciferase; metabolism negative), Deisenroth Lab (AID 2284025). The gist of the method:
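Metabolism-negative arm: chemicals (0.002–200 uM, 10 points) incubated 2 h with alginate-water microspheres, then medium moved onto VM7Luc4E2 cells for 24 h luciferase read-out. Positive direction vs 17beta-estradiol; n≥4 experiments.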

Assay [19] can be described thus: CCTE_Deisenroth_AIME_96WELL_CTox_Active: Cytotoxicity Assessment (CTOX) in CCTE's 96-well Estrogen Receptor Transactivation Assay with AIME metabolic competence (metabolism positive), Deisenroth Lab (AID 2284028). The gist of the method: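 Cytotoxicity in VM7Luc4E2 breast cells after 24 h exposure to medium from a 2 h metabolic pre-incubation with induced rat hepatic S9 in alginate microspheres; fluorescent live-cell protease readout, 10-point series 0.002–200 uM, n=4.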

Assay [20] can be described thus: CCTE_Deisenroth_AIME_96WELL_CTox_Inactive: Cytotoxicity Assessment (CTOX) in CCTE's 96-well Estrogen Receptor Transactivation Assay without AIME metabolic competence (metabolism negative), Deisenroth Lab (AID 2284029). The essentials:
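Cytotoxicity in VM7Luc4E2 breast cells was scored as loss of fluorescent signal from a live-cell protease substrate 24 h after exposure, using bidirectional curve fitting. Test media came from a 2 h metabolism-negative pre-incubation (alginate-water, no hepatic S9) of compounds at 0.002-200 uM, with at least four replicates.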

Regarding `O=C(O)/C=C/c1ccccc1`, the result in [1], in assay [2], in assay [3], in assay [4] and in assay [5] was inactive.

With `COC(=O)[C@H](Cc1ccccc1)NC(=O)[C@@H](N)CC(=O)O` (H-Asp-Phe-OMe), the compound was called inactive in assay [6], in [7], in [1], in assay [8], in assay [9] and in assay [2]. Further, the call in [3], in assay [10], in assay [5], in assay [11], in assay [12] and in assay [13] was inactive. Besides, the result in assay [14], in [15] and in assay [16] was inactive.

Consider `Cc1c(C(=O)c2c[nH]n(C)c2=O)ccc(S(C)(=O)=O)c1C1=NOCC1`, for which the call in [6], in [7], in [8], in assay [9], in assay [10] and in assay [11] was inactive. For the same compound, the outcome in assay [17], in assay [12], in assay [13], in assay [14], in assay [15] and in assay [16] was inactive.

One may read the AC50 as the concentration at which the activity in the assay is half-maximal. Turning to `Oc1ccc(/C=C/c2cc(O)cc(O)c2)cc1`, the AC50 was 15.2 µM (active) in [18], 70.2 µM (active) in assay [19] and 40.5 µM (active) in assay [20].

For `CCCCC/C=C\C/C=C\CCCCCCCC(=O)O`, the call in [1], in assay [2], in assay [3], in [4] and in assay [5] was inactive.

Turning to `CCCCCCCCCCCC(=O)N(C)CC(=O)O`, the half-maximal activity concentration (AC50) in assay [6] is 21.6 µM (active); in assay [7], 21.9 µM (active).

Turning to `COc1ccc(-c2coc3cc(O)cc(O)c3c2=O)cc1`, the AC50 was 0.971 µM (active) in assay [18], 75.9 µM (active) in assay [19] and 156 µM (active) in assay [20].

Regarding `CCCC(CC)c1ccccc1` (configuration not stated), the call in [1], in assay [2], in assay [3], in [4] and in [5] was inactive.

Turning to `C/C=C/C=C/CCCCCCCO`, the compound was called inactive in assay [1], in assay [2], in [3] and in assay [5]. In addition, the half-maximal activity concentration (AC50) in assay [4] was 151 µM (active).

`c1ccc(Nc2cccc3ccccc23)cc1`: the AC50 in [18] was 12.7 µM (active); in [6] it was 5.12 µM (active); in assay [7] it was 8.24 µM (active).

In the case of `Nc1ccc(C(=O)O)cc1`, the outcome in assay [1], in assay [2], in [3], in assay [4] and in assay [5] was inactive.

For the compound `Cc1cccc(C(C)(C)C)c1O`, the concentration at half-maximal activity (AC50) in assay [18] is 121 µM (active). Moreover, the call in assay [19] was inactive.

As for `Nc1nc(N)nc(-c2ccccc2)n1`, the call in [6] and in assay [7] was inactive.

On to `CCCCCCCCCCCCc1ccc(O)cc1`, for which the concentration at half-maximal activity (AC50) in [1] is 0.804 µM (active); in [2], 72.1 µM (active); in [3] it was 1.01 µM (active); in assay [4], 86.1 µM (active). Moreover, the outcome in assay [5] was inactive.
